Activity calls are given as the source filed them. Unless noted, no rule for the calls is given here.

The source of these data is PubChem BioAssay.

The test system of experiment [1] is XIP peptide (Xip251-270) binding. Nature of the experiment: XIP fragment 251-270 binding compounds – biochemical, small-molecule microarray, fluorescence 635/667 nm, 0.1 µg/mL protein, primary screen (AID 1182). The settings on record: fluorescent protein binding, 635 nm, higher = more signal, called active from +8 up or from −8 down.
The test system of the next experiment is XIP peptide (Xip251-270). In words: compounds binding XIP fragment 251-270 – biochemical, small-molecule microarray, fluorescence 635/667 nm, 0.5 µg/mL protein, primary screen (AID 1183). The settings on record: fluorescence 635 nm, higher = more signal.
Experiment [2] in a line: blood-stage malaria parasite viability loss – strain 3D7, DAPI fluorescence, 100 nL, primary screen (AID 1184).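 Also: parasites grown inside human red blood cells in medium with human serum.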 Particulars: P. falciparum 3D7 growth, 3 d, higher = more signal.
For experiment [3], the target named is Homeobox protein Hox-A13 (Mus musculus) (UniProt Q62424). In words: disruptors of Hoxa13 oligonucleotide interaction – biochemical, fluorescence polarization, labeled oligonucleotide, primary screen (AID 1185). Particulars: Hoxa13:DNA binding, 15 min, higher = more signal, called active from +8 up or from −8 down. On the technique in general: In fluorescence polarisation assays a small probe gives low polarisation when free and higher when bound to something large.

The nature of experiment [4]: blockers of DNA damage checkpoint Chk1 activation – imaging, HeLa, hydroxyurea, phospho-Chk1 antibody, percent positive cells, primary screen (AID 1186). The settings on record: hydroxyurea-induced phospho-Chk1 immunofluorescence imaging, higher = more signal.
Experiment [5] in a line: blockers of DNA damage checkpoint Chk1 activation – imaging, HeLa, hydroxyurea, phospho-Chk1 nuclear intensity, primary screen (AID 1187). Particulars: hydroxyurea-induced phospho-Chk1 immunofluorescence imaging, higher = more signal.

Homeobox protein Hox-A13 (Mus musculus), sequence (Q62424 whole entry, looked up): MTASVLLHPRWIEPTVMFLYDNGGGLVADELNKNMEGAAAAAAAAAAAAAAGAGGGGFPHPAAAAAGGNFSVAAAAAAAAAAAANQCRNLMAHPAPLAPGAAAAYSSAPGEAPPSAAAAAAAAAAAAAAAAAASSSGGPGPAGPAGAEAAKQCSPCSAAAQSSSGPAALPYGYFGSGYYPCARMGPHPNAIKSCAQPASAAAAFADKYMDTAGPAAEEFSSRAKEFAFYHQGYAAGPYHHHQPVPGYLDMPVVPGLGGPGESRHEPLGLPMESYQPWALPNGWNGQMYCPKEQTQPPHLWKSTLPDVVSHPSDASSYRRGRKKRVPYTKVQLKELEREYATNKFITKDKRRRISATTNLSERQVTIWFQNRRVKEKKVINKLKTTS

On to `[N-]=[N+]=Nc1ccccc1[C@@H]1OC(c2ccc(OCCCO)cc2)=N[C@]1(Cc1ccccc1)C(=O)NCC(O)CO` (stereo partly drawn), for which the figures for the composite z-score (in experiment [1]; in the experiment on XIP peptide (Xip251-270)) were 2.53 (inactive) and 0.747, respectively. Moreover, the z-score in experiment [2] was -2.14; in experiment [3] it was -3.18 (inactive); in experiment [4], -0.358 (inactive); in experiment [5] it was -0.228 (inactive).
Consider `CCOC(=O)C[C@H]1[C@H](OC(=O)c2ccccc2-c2ccccc2)[C@@H](NC(=O)c2ccc(-c3ccccc3)cc2)c2cc(OCCCO)ccc2N1C(=O)c1ccc2ccccc2n1`, for which the results for the composite z-score (in experiment [1]; with XIP peptide (Xip251-270)) were -0.07 (inactive) and 0.421, respectively. Further, the z-score is -0.557 in experiment [2], -1.48 (inactive) in experiment [3], -0.145 (inactive) in experiment [4] and -0.0265 (inactive) in experiment [5].
`Cc1ccc(S[C@]2(C(=O)O)CC(=O)N(Cc3cc(C(F)(F)F)cc(C(F)(F)F)c3)[C@@H]2c2ccc(CO)cc2)cc1`: the results for the composite z-score (in experiment [1]; in the experiment on XIP peptide (Xip251-270)) were -0.287 (inactive) and -1.25, respectively. Moreover, the z-score in experiment [2] was 0.777; in experiment [3], -3.18 (inactive); in experiment [4], 0.0261 (inactive); in experiment [5] it was -0.641 (inactive).
On to `C=C(COC)/C(=C/C[C@H](OC(=O)c1ccncc1)c1ccccc1OCCO)c1cnc2ccccc2c1`, for which the composite z-score in experiment [1] is 0.683 (inactive); in the experiment on XIP peptide (Xip251-270), 0.612. Further, the z-score in experiment [2] was -2.99; in experiment [3], -5.29 (inactive); in experiment [4], -0.446 (inactive); in experiment [5] it was -0.166 (inactive).
In the case of `CC=CC(O)C1C=CC2C(=O)N(c3ccccc3)C(=O)C2N1Nc1ccccc1F` (stereo not drawn), the composite z-score was 0.147 (inactive) in experiment [1] and 0.744 in the experiment on XIP peptide (Xip251-270). Further, the z-score in experiment [2] is -0.48; in experiment [3], -3.7 (inactive); in experiment [4], 0.0921 (inactive); in experiment [5] it was -0.305 (inactive).
For `CN1C(=O)C2C=CC(C(O)C#Cc3ccccc3)N(Nc3ccccc3)C2C1=O` (stereo not drawn), the composite z-score in experiment [1] was 0.783 (inactive); in the experiment on XIP peptide (Xip251-270), 0.794. In addition, the z-score in experiment [2] is -0.351; in experiment [3], -4.25 (inactive); in experiment [4] it was -0.0435 (inactive); in experiment [5], 0.113 (inactive).
For `COC(=O)[C@@]1(Cc2ccccc2N=[N+]=[N-])N=C(c2ccc(OCCCO)cc2)O[C@H]1c1ccccc1N=[N+]=[N-]`, the composite z-score in experiment [1] is 0.764 (inactive); in the experiment with XIP peptide (Xip251-270), 0.848. The z-score in experiment [2] was -2.03; in experiment [3], -0.305 (inactive); in experiment [4], -0.362 (inactive); in experiment [5], -0.267 (inactive).
For `COc1ccc([Si](C)(C)[C@@H]2[C@@H](CC(=O)N(CCO)Cc3ccccc3)O[C@]3(C(=O)N(c4ccccc4)c4ccccc43)[C@H]2C)cc1`, the composite z-score is 0.153 (inactive) in experiment [1] and 0.38 in the experiment on XIP peptide (Xip251-270). In addition, the z-score in experiment [2] is -2.54; in experiment [3] it was -5.59 (inactive); in experiment [4], -1.11 (inactive); in experiment [5], -0.327 (inactive).
Consider `C=CCC(OC(C)=O)[C@@H]1[C@@H](N(Cc2cc3ccccc3o2)C(=O)Cc2ccc(F)cc2)c2cc(OCCCO)ccc2N1C(=O)c1ccc2ccccc2c1` (stereo partly drawn), for which the composite z-score is -0.231 (inactive) in experiment [1] and -0.271 with XIP peptide (Xip251-270). For the same compound, the z-score in experiment [2] was 1.15; in experiment [3], -1.95 (inactive); in experiment [4], 0.608 (inactive); in experiment [5] it was 0.308 (inactive).
As for `CC(C)C(CO)N1C(=O)[C@@H]2C3C(=O)OCCC/C=C\[C@H]3OC23C=CCN(C(C)(C)C)C(=O)[C@@H]13` (stereo partly drawn), the composite z-score is -0.68 (inactive) in experiment [1] and -0.201 with XIP peptide (Xip251-270). The z-score is 1.16 in experiment [2], -5.07 (inactive) in experiment [3], 0.0464 (inactive) in experiment [4] and -0.0642 (inactive) in experiment [5].
With `COc1cc(OC)c(C(O)C2C=CC3C(=O)N(c4ccccc4)C(=O)C3N2Nc2ccccc2)cc1Br` (stereo not drawn), the composite z-score in experiment [1] is 1.02 (inactive); in the experiment on XIP peptide (Xip251-270) it was 0.577. Moreover, the z-score in experiment [2] was 0.0461; in experiment [3], -3.38 (inactive); in experiment [4], -0.754 (inactive); in experiment [5], -0.747 (inactive).
For `COC(=O)c1cn(C[C@@H](Cc2ccccc2)NC(=O)N[C@H](CO)CCc2oc(C(C)=O)c(C(=O)OC)c2C(=O)OC)nn1`, the composite z-score in experiment [1] was 0.224 (inactive); in the experiment with XIP peptide (Xip251-270) it was 0.111. In addition, the z-score is -0.818 in experiment [2], -4.33 (inactive) in experiment [3], -0.406 (inactive) in experiment [4] and -0.043 (inactive) in experiment [5].
For `C=C[C@@H](COC(C)=O)N(C(=O)OC(C)(C)C)S(=O)(=O)c1ccc(Br)cc1`, the composite z-score in experiment [1] was 0.805 (inactive); with XIP peptide (Xip251-270) it was 0.546. In addition, the z-score is 0.573 in experiment [2], -2.35 (inactive) in experiment [3], -0.506 (inactive) in experiment [4] and -0.474 (inactive) in experiment [5].
